NS1 inh – qHTS Assay for Inhibitors of Influenza NS1 Protein Function; Potency, µM (top dose mostly 46.1 µM), without a hit: at the highest dose activity, positive = more growth; 270,000 compounds, 0.4% hits; AID 2326, 2010; calls by dose curve; note: potency is the fitted concentration of half-maximal effect; actives are rising curves; nearly all actives have a fitted effect of over 50% in size
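In this qHTS, NS1 from influenza A is expressed in budding yeast, where it slows growth. Cells are switched from glucose to 2% galactose medium (pH 6.0, -URA), treated with compound, and growth recovery is read at OD600.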
Pf growth 48h – Primary qHTS for delayed death inhibitors of the malarial parasite plastid, 48 hour incubation; 310,000 compounds, 5.9% hits; Potency, µM (highest dose often 28.7 µM), without a hit: top-dose activity change, negative = inhibition, usual class: inhibitors; P. falciparum luciferase growth in erythrocytes, 48 h; note: potency is the fitted concentration of half-maximal effect; % is set by controls: 0 for no effect and ±100 for the full control effect
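Cell-based growth assay: transgenic P. falciparum expressing firefly luciferase, cultured in red cells within RPMI 1640 containing 0.5% w/v Albumax, 24 mM bicarbonate and gentamycin. A drop in luciferase activity indicates inhibition.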
CHX counter – Cycloheximide Counterscreen for Small Molecule Inhibitors of Shiga Toxin; cell reporter, cycloheximide protein synthesis inhibition counterscreen; max response, %; 300,000 compounds, 12% hits; in the data active = max response mostly above about 13%, no sharp cut-off; inactive = mostly below about 14%; note: read at 38.3 µM for the half of the compounds with a filed dose; 0% is about no effect
Shiga inhibitor – A qHTS for Small Molecule Inhibitors of Shiga Toxin. Vero cells, Shiga toxin protein synthesis inhibition reporter. inhibition, % at 38.7 µM. 290,000 compounds, 9.2% hits. AID 2315, 2010; in the data active = inhibition mostly above about 28%, no sharp cut-off; inactive = mostly below about 43%; note: 0% is about no effect
Pf growth 96h – Primary qHTS for delayed death inhibitors of the malarial parasite plastid, 96 hour incubation; P. falciparum luciferase reporter growth, 96 h; Potency, µM (highest dose often 28.7 µM), for inactives: at the highest dose activity change, negative = inhibition, actives largely listed as inhibitors; 320,000 compounds, 6.9% hits; note: potency is the fitted concentration of half-maximal effect; % is set by controls: 0 for no effect and ±100 for the full control effect
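96 h incubation, 37 C, 5% CO2, of luciferase-reporter P. falciparum-infected RBCs (2% hematocrit, 0.05% parasitemia final) with test compounds; endpoint luminescence.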
SARS PLpro yeast – qHTS of Yeast-based Assay for SARS-CoV PLP | S. cerevisiae expressing SARS-CoV PLpro, growth rescue | Potency, µM (doses to about 32.9 µM), without a hit: top-dose activity, positive = growth rescue, usual class: activators | 330,000 compounds, 0.19% hits; calls by dose curve; note: potency is the fitted concentration of half-maximal effect; 0% is about no effect; nearly all actives have a fitted effect of over 55% in size
* = called active by the depositor; i = inactive; ? = inconclusive; · = not tested or not shown; [ ] = another dose, or the depositor's remark. This is a sample that favours compounds with a hit; in the whole collection about 21% have one here. Unless noted, calls come from the whole dose curve; as a rule, active = well fitted inhibition curve with a large enough effect; inconclusive = small, poorly fitted or top-dose-only effect, or another doubt; inactive = no such curve, though single readings can be large or run the other way.

SMILES	NS1 inh	Pf growth 48h	CHX counter	Shiga inhibitor	Pf growth 96h	SARS PLpro yeast
COc1ccccc1C(=O)N/N=C(\C)CC(=O)Nc1ccccn1	-10%	22%	26*	68*	?	-2%
O=C(NCCN1CCOCC1)c1ccc(Cl)c(S(=O)(=O)N2CCOCC2)c1	11%	-5%	8	-7	?	33%
Cc1ccc(S(=O)(=O)Nc2cc(Cl)ccc2-n2cncn2)cc1	·	-6%	·	·	3%	1%
COc1ccc(/C=C/C(=O)NC(=S)Nc2ccccn2)cc1	-5%	107%	47*	90*	62%	0%
c1csc(CSc2nnc3sc4ccccc4n23)c1	-2%	196%	32*	106*	5%	-10%
CCC(C)C(NC(=O)OC(C)(C)C)C(=O)NC1COC2CC(n3ccc(=O)[nH]c3=O)OC12 (stereo not drawn)	·	·	-6	8	·	·
O=C(/C=C/c1ccccc1F)N1CCN(c2ccccn2)CC1	-12%	?	17*	24	-20%	-3%
Cc1cc(C)n(-c2nc(NC(C)(C)C)nc(NC(C)(C)C)n2)n1	4%	?	-4	-10	16%	2%
Cc1ccc2cc(CN(Cc3ccco3)C(=O)NC3CCCCC3)c(=O)[nH]c2c1C	0%	12µM*	-1	4	-14%	-14%
CC(C)(C)c1cc(C(=O)Nc2ccccc2)ccn1	0%	33%	25*	20	0%	14%
O=C(Nc1cccc(OCC(=O)N2CCOCC2)c1)c1cccc([N+](=O)[O-])c1	1%	15%	-3	-9	7.4µM*	0%
CC(C)(C)c1ccc(/C=C/C(=O)N2CCOCC2)cc1	9%	244%	66*	113*	56%	18%
COc1ccc2c(c1)C(c1ccccc1C)CC(=O)O2 (stereo not drawn)	·	·	-2	i	·	·
COc1ccc(/C=C2\CCC(C3CCCC3)C2=O)cc1Cn1cccn1 (stereo not drawn)	4%	-25%	1	3	2%	-4%
COc1ccccc1/C=C/C(=O)NC(=S)Nc1ccccn1	-1%	36%	45*	105*	?	26%
O=C(COC(=O)CN1CCSC1=O)Nc1ccc(F)cc1Cl	·	·	·	·	·	4%
O=C(CSC(=S)N1CCSCC1)c1ccc(Cl)cc1	·	398%	39*	82*	8%	1%
O=C(Nc1nc(-c2cc(Cl)sc2Cl)cs1)c1cccs1	-46%	?	11*	31	-51%	-22%
O=C(c1cc2ccccc2cc1O)N1CCN(c2cccc(Cl)c2)CC1	·	?	·	·	12µM*	1%
Cc1cccc(NC(=O)/C(C#N)=C/c2ccc[nH]2)c1C	4%	?	24*	21	33%	10%
N#CC1=C(N)Oc2n[nH]c(-c3ccc(F)cc3)c2C1c1ccncc1 (stereo not drawn)	3%	-11%	-5	-14	125%	-2%
COc1ccc(CC(=O)Nc2ccc(S(=O)(=O)N(C)C)cc2)cc1OC	1%	5%	-4	-13	-22%	3%
Nc1c(N(CCC2=CCCCC2)C(=O)Cc2ccc(F)cc2)c(=O)[nH]c(=O)n1Cc1ccccc1	·	9.3µM*	·	·	?	-1%
CCOC(=O)C1=CC[C@]2(C)c3c(c4ccccc4n3C)C(=O)C1N2C	·	13µM*	·	·	?	6%
O=C(Nc1nc2c(Cl)c(Cl)ccc2s1)C1CC1	-21%	15%	25*	28*	31%	1%
SMILES	NS1 inh	Pf growth 48h	CHX counter	Shiga inhibitor	Pf growth 96h	SARS PLpro yeast
CCOc1cccc(C2C(C(=O)c3ccco3)=C(O)C(=O)N2Cc2ccncc2)c1 (stereo not drawn)	-13%	5%	17*	12	2.6µM*	1%
O=C(CNC(=O)c1ccco1)OCc1ccc(C(=O)Oc2ccccc2)cc1	-61%	3%	33*	24*	?	-17%
CC(C)[C@H]1COC(NC2=N[C@@H](C(C)C)CO2)=N1	7%	-8%	-2	-1	-3%	10%
CN1CCN(c2nc(-c3cccc([N+](=O)[O-])c3)nc3ccccc23)CC1	-5%	?	-4	14	0%	-1%
Cc1ccc(C2=NC3(CCCCC3)N=C2SCC(=O)Nc2ccc3c(c2)OCCO3)cc1	-11%	?	2	7	-5%	5%
CN1C=CC(=C2C=CN(C)C=C2)C=C1	·	·	1	3	·	·
CCN(c1cc(C)cc(C)c1)S(=O)(=O)c1nnc(NC(=O)c2ccco2)s1	-17%	-12%	-4	-8	12µM*	-2%
O=C1c2cccnc2C(=O)N1Cc1ccc(F)cc1S(=O)(=O)NCc1ccco1	-6%	13%	-3	-10	-12%	-3%
CCc1noc(C)c1C(=O)NNC(=O)COc1ccccc1C	·	23%	·	·	12%	-5%
O=C(NCc1ccc2[nH]c3c(c2c1)CCCC3)c1ccc(S(=O)(=O)N2CCOCC2)cc1	?	?	-2	-11	?	4%
CS(=O)(=O)CCC(C(=O)OCc1ccc(Cl)cc1)N1C(=O)c2ccccc2C1=O (stereo not drawn)	-14%	7%	0	-3	?	-2%
Cc1cc(OCC(=O)NC2CCN(Cc3ccccc3)CC2)c2c(C)cc(=O)oc2c1	-4%	?	7	2	?	2%
COc1cccc(NC(=O)c2cc(=O)c3ccccc3o2)c1	-27%	66%	19*	47*	76%	-8%
CCOc1ccc2[nH]c(=O)c(CN(CCCN3CCOCC3)Cc3nnnn3Cc3ccc(OC)cc3)cc2c1	-1%	?	-3	-17	-12%	1%
Cn1c(SCC(=O)c2ccccc2)nnc1-c1cccnc1	-6%	?	54*	67*	14%	-5%
Oc1ccccc1N=Cc1c(O)ccc2ccccc12	-57%	?	11*	39*	10µM*	-6%
CCCCn1c(N)c(N(CC(C)C)C(=O)c2c(-c3ccccc3)noc2C)c(=O)[nH]c1=O	·	?	·	·	?	0%
C#CCOCCOCCOCCNc1nc(N2CCN(C(=O)CCCCCCCCCCNC(=O)[C@H](CCCCN)n3cc(C)nn3)CC2)nc(N2CCN(C(=O)CCCCCCCCCCNC(=O)[C@H](CCCCN)n3cc(CCCC(=O)O)nn3)CC2)n1	·	10µM*	·	·	?	6%
CSCCC(NC(N)=O)C(=O)Nc1cccc(C#N)c1 (stereo not drawn)	·	14%	-2	22	6%	1%
Cc1ccccc1-c1cc(C(=O)NCc2ccc(OC(F)(F)F)cc2)nn1CC1CC(c2cccc([N+](=O)[O-])c2)=NO1 (stereo not drawn)	·	·	·	·	·	-1%
O=C(NCc1ccccc1)c1c[nH]c2cc3c(cc2c1=O)OCCO3	11%	11%	37*	30*	-26%	-16%
